# In PubChem BioAssay AID2315 (National Center for Advancing Translational Sciences (NCATS), 2010):
# Where “and” joins values, the source holds several entries; their conditions need not be identical. Equal entries are not always repeated. In all, about 290,000 compounds went through this assay and about 27,000 (9.3%) were called active. The full list was thinned out, with actives kept by preference. Unmarked numbers belong to inactive results. No stated cut-off is given here; in the data, active means inhibition mostly above about 28% (no sharp cut-off); inactive means mostly below about 43%.
# Assay: A qHTS for Small Molecule Inhibitors of Shiga Toxin; further: 0% is about no effect
# Conditions: Vero cells, Shiga toxin protein synthesis inhibition reporter; at 38.7 µM, active compounds read high
row,Structure (SMILES),inhibition
1,COCCCNC(=S)NC(=O)c1ccc([N+](=O)[O-])cc1,34% (active)
2,Clc1cccc(Cl)c1OCCOCCNCc1ccccc1,1.14%
3,Cc1ccc(/C=N/NC(=O)CNC(=O)COc2ccccc2)o1,-15.5%
4,COC(=O)c1ccc(NC(=O)c2ccccc2NS(=O)(=O)c2ccccc2)cc1,5.81%
5,CC(C)Sc1ncnc2c1cnn2-c1ccccc1,96.6% (active)
6,COc1ccc(C(C(=O)NC(C)(C)C)N(Cc2ccc(F)cc2)C(=O)CCC(=O)Nc2cc(C)on2)cc1 (stereo unspecified),-4.11%
7,CC(C)(C)Nc1c(N)c(=O)oc2ccccc12,10.6%
8,O=C(CNc1cccc(S(=O)(=O)N2CCCCC2)c1)Nc1ccccc1F,-9.02%
9,CC(=O)c1ccc(NC(=S)NC(=O)CC(C)C)cc1,26.8% (active)
10,CCN(CC)CCNC(=O)Cn1cnc2sc(C)c(S(=O)(=O)N3CCOCC3)c2c1=O,-2.57%
11,O=C(NCCC1=CCCCC1)C1CCN(Cc2cnn(-c3ccccc3)c2-n2cccc2)CC1,31%
12,Cc1ccc(Nc2nnc(SCC(=O)c3cc4ccccc4o3)s2)cc1C,19.8%
13,COCCN1C(=O)C(=O)/C(=C(/O)c2ccc(S(=O)(=O)N3CCOCC3)cc2)C1c1ccc(O)c(OC)c1 (stereo unspecified),2.24%
14,COc1cccc(OCCOc2cccc(/C=N/n3cnnc3)c2)c1,41.7% (active)
15,Cc1ccc(NC(=O)c2ccc(Oc3ncccn3)cc2)cc1,54.9% (active)
16,C=CCOC(=O)C(=C)C,-5.85%
17,CC(=O)N1CCN(CC(=O)Nc2ccc(SC(F)F)cc2)CC1,-12.2%
18,O=C(NC1CC1)c1cccc(Br)c1,23.6%
19,CCCC(=O)N(CCN1CCOCC1)c1nc2ccc(OCC)cc2s1,1.4%
20,O=C(/C=C/Sc1ncn[nH]1)c1ccc(Cl)cc1,32.3% (active)
21,Cc1nc(SCC(=O)Nc2cc(C)on2)c2c(C)c(C)sc2n1,12.3%
22,Cc1cc(Cl)c2oc(C(=O)NC(C)c3ccncn3)c(C)c2c1 (stereo unspecified),14.6%
23,CC(=O)Nc1ccc(S(=O)(=O)N2CCC(C(=O)N[C@@H](Cc3ccccc3)C(=O)O)CC2)cc1,-6.49%
24,CCOC(=O)CSc1nnc(NC(=O)c2cccc(S(=O)(=O)N3CCCC3)c2)s1,-15%

row,Structure (SMILES),inhibition
1,CCO[C@@H]1OC(C(=O)NCc2nc3ccccc3[nH]2)=C[C@H](C2CCCCC2)[C@H]1CCCO,-8.66%
2,Cc1cccc(OCC(O)CN2CCN(S(=O)(=O)c3ccc(C)cc3C)CC2)c1 (stereo unspecified),-2.77%
3,O=C(NC(=S)Nc1ccc(Cl)c(C(=O)O)c1)c1cncc(Br)c1,14.6%
4,COc1ccccc1CCCNC(=O)C1CCC(=O)N(CCN2CCOCC2)C1 (stereo unspecified),-25.5%
5,COc1ccccc1CCNS(=O)(=O)c1cc2c3c(c1)C(C)C(=O)N3CCC2 (stereo unspecified),-4.37%
6,Cc1cccc(-c2nc3ccc(C(=O)NCCN4CCN(C)CC4)cc3nc2-c2cccc(C)c2)c1,-22.4%
7,COc1ccc(CCNC(=S)N2CCN(S(=O)(=O)c3ccc(Cl)cc3)CC2)cc1,-14.7%
8,Cc1cc(C)nc(N/N=C/c2ccncc2)n1,-5.35%
9,CCCCCOc1ccc(CSC2=NCCN2)cc1[N+](=O)[O-],63.7% (active)
10,Cc1cc(-c2n[nH]c(=S)n2-c2ccc(C)c(C)c2)no1,6.5%
11,CCC(C)Sc1nnc(-c2c[nH]c3ccccc23)n1CCOC (stereo unspecified),11.2%
12,Brc1ccc2nc(N3CCCC3)sc2c1,133% (active)
13,COc1ccc(S(=O)(=O)N2CCCC(C(=O)NCCCn3ccnc3)C2)cc1OC (stereo unspecified),-5.4%
14,COc1cccc(NCCC(=O)c2cccc([N+](=O)[O-])c2)c1,67.3% (active)
15,O=C(Nc1ccncc1)c1ccc([N+](=O)[O-])cc1Cl,-1.95%
16,COc1ccc(C(=O)NC2CC2)cc1OC1CCN(Cc2cnn(C)c2)CC1,14.2%
17,COc1ccc(C(=O)NCCNc2ccc([N+](=O)[O-])cn2)cc1,-3.6%
18,Cc1ccsc1-c1cc(C(=O)O)c2c(ccc3ccccc32)n1,17.5%
19,CN(CC1CCCO1)S(=O)(=O)c1ccc(C(=O)Nc2ccc([N+](=O)[O-])cc2)cc1 (stereo unspecified),14%
20,CCC(C)NC(=O)c1ccc(N2CCC3(CC2)OCCO3)c([N+](=O)[O-])c1 (stereo unspecified),50.1% (active)
21,N#Cc1cccc(NC(=O)CCC2CCCC2)c1,33.8% (active)
22,COc1ccccc1N1CC(C(=O)Nc2nnc(SCC(=O)NC(C)C)s2)CC1=O (stereo unspecified),4.29%
23,CC1CC(C)CN(C(=O)CSc2ccsc2[N+](=O)[O-])C1 (stereo unspecified),63.3% (active)
24,Cc1cc(/C=N/Nc2ccc([N+](=O)[O-])cn2)c(C)n1-c1cccc(C(=O)O)c1,81.9% (active)

row,Structure (SMILES),inhibition
1,Cc1ccc(-c2cc(C(=O)Nc3nn[nH]n3)c3ccccc3n2)c(C)c1,-11.6%
2,Cn1c(=O)n(C)c2cc(C(=O)Nc3ccc(Br)cc3)ccc21,-10.4%
3,CC(C)(C)C1CCC(=NNC(=O)c2ccc(Br)o2)CC1 (stereo unspecified),50.9% (active)
4,COc1cccc(N(C(=O)c2snc(C(N)=O)c2N)C(C(=O)NCC2CCCO2)c2c[nH]c3ccccc23)c1 (stereo unspecified),-11.7%
5,COc1cc(/C=N\Nc2ccc([N+](=O)[O-])cn2)ccc1OCC(=O)O,31.3%
6,CC(=O)c1ccccc1OCc1ccc(C(=O)c2ccccc2)cc1,10.9%
7,O=C(Cc1c(O)c2ccccc2[nH]c1=O)NCc1ccccc1,-13.9%
8,Cc1ccc(C)c(OCc2cc(C(=O)N3CCN(c4cnccn4)CC3)no2)c1,-3.53%
9,Cc1ccc(C)c(-n2nnnc2SCC(=O)c2c(N)n(C)c(=O)n(C)c2=O)c1,-10.4%
10,COc1ccccc1CN(C)C(=O)c1cc2ccccc2o1,5.75%
11,O=S(=O)(NC1CCCC1)c1ccc(-n2cnnn2)cc1,-3.47%
12,CCCc1nnc(NC(=O)c2cccs2)s1,39%
13,CCCN1C2=C(C(=O)CCC2)C(c2ccc(O)c(Br)c2)C2=C1CCCC2=O,6.12%
14,CCc1cc(C(c2ccccc2OC)N2CCOCC2)c(NC(=O)c2ccccc2)s1 (stereo unspecified),33.3%
15,CC(=O)Oc1ccc2c(c1)C(=O)c1ccccc1C2=O,49.5%
16,C/C(CC(=O)Nc1cccc(F)c1)=N\NC(=O)C(=O)NC1CCCCC1,-4.86%
17,CCOC(=O)n1c(SCC(=O)N(CC)CC)nc2ccccc21,-11%
18,CC(C)n1c(NCc2c[nH]c3ccccc23)nc2ccccc21,8.94%
19,Cc1nc2ccccc2cc1C(=O)N/N=C/c1ccc([N+](=O)[O-])cc1,-4.74%
20,COc1ccc2c(C(=O)c3ccc(C)cc3)n(CCC(N)=O)[n+]([O-])c2c1,7.71%
21,COCC(C)NC(=O)c1ccc(Cl)c(Cl)c1 (stereo unspecified),-2.73%
22,COc1ccccc1N1CCN(C(=O)c2cc3c(-c4ccc(Cl)cc4)nn(C)c3s2)CC1,19.3%
23,COC(=O)CSc1nnc(-c2cccnc2)o1,8.44%
24,COc1ccc(N(Cc2ccc(N(C)C)cc2)C(=O)c2ccc(S(C)(=O)=O)cc2)cc1,-10.5%

row,Structure (SMILES),inhibition
1,CCn1c(SCC(=O)N/N=C/c2ccncc2)nc2ccccc21,-2.17%
2,CCS(=O)(=O)c1ccc2oc(SCC(=O)N3c4ccccc4CC3C)nc2c1 (stereo unspecified),-14.6%
3,O=C(Cn1c[n+](CC(=O)c2ccc([N+](=O)[O-])cc2)cn1)c1ccc([N+](=O)[O-])cc1,-3.01% and 31.4%
4,O=c1[nH]c(CSc2ccccc2)nc2c1oc1ccccc12,12.7%
5,c1csc(-c2nnc(COc3ccc4c(c3)OCO4)o2)c1,100% (active)
6,COc1ccc(CN2CCC(=O)c3ccccc3S2(=O)=O)cc1,-3.72%
7,O=c1c(-c2ccccc2Cl)c[nH]n1-c1ccccc1,9.18%
8,Cc1cccc2sc(N(CCCN(C)C)C(=O)CCS(=O)(=O)c3ccccc3)nc12,6.64%
9,CCCCCN(C(=O)CCC(=O)OCC(=O)NCc1ccc(OC)cc1)c1c(N)n(CCCC)c(=O)[nH]c1=O,-10.9%
10,CNC(=S)N/N=C1\C2CN3CCN(C2)CC1(c1ccccc1)C3,14%
11,O=C(CNC(=O)OCc1ccccc1)NC1CCCCNC1=O (stereo unspecified),-7.21%
12,COc1ccc(S(=O)(=O)N2CCCC(C(=O)Nc3ccc(NC(=O)c4ccccn4)cc3)C2)cc1 (stereo unspecified),63.5% (active)
13,CCn1c(SCC(=O)Nc2ccc3c(c2)OCCO3)nnc1C(C)C,23.4%
14,COc1ccccc1NC(=O)C1CCCN1S(=O)(=O)c1ccc(Cl)cc1 (stereo unspecified),23.6%
15,COc1cccc(NC(=O)N2CCCC2C(=O)NC2CCCCC2)c1 (stereo unspecified),-3.54%
16,COC(=O)c1ccc(NC(=O)CSc2nnc(C3CC3)n2C)cc1,17.5%
17,Cc1ccc(S(=O)(=O)N(CC(=O)Nc2cccnc2)c2ccc(Br)cc2)cc1,-36.9%
18,CN(C)c1nc(Nc2ccc(Cl)c(Cl)c2)nc(N(C)C)n1,-11.2%
19,CC1CCN(C(=O)CCNC(=O)c2ccccc2)CC1,43.4% (active)
20,CC(C)CNC(=S)NC(=O)c1ccc(Cl)cc1,90.8% (active)
21,CCc1ccc(N(C(=O)c2csnn2)C(C(=O)NC2CCCCC2)c2cccnc2)cc1 (stereo unspecified),2.03%
22,O=C(CN(CC1CCCO1)C(=O)CNS(=O)(=O)c1ccc(Cl)cc1)NCc1ccccc1 (stereo unspecified),-14%
23,O=C(OC1CCOC1=O)c1ccc(-c2nc3ccccc3s2)s1 (stereo unspecified),38.6% (active)
24,CCc1ccc2c(c1)C(c1ccc([N+](=O)[O-])cc1)=NNC(c1ccccc1)=N2,31.4%
